The entries come from a sample that favours hits as a whole.
14-3-3g Raf: modulators of 14-3-3 gamma protein binding, primary screen, biochemical, fluorescence polarization. FP, 14-3-3gamma / TMR-pS259-Raf peptide binding. inhibition, % at 40 µM. 0.19% of 160,000 active. AID 422, 2006; in the data active = inhibition above about 30%;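 note: 0% = protein plus tracer without compound and 100% = blank with tracer alone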
Target sequence (P61981 whole entry, looked up): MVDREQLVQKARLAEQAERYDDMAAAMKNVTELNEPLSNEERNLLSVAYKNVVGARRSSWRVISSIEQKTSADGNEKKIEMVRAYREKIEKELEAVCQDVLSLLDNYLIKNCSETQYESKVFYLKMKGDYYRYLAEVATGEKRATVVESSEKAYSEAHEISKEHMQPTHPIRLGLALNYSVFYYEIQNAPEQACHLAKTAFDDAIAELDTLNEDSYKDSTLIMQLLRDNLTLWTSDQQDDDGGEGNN
Starred values were filed as active, the others as inactive.

SMILES | 14-3-3g Raf
O=C(O)C1Cc2c([nH]c3ccccc23)C(c2ccccc2[N+](=O)[O-])N1 (stereo unspecified) | 53*
O=C(CN1CCN(Cc2ccc(F)cc2)C1=O)NCc1ccccc1Cl | -10
CCN1CCN(c2cc(C)c3cc(NC(=O)CCC(=O)N4CCCCC4C)ccc3n2)CC1 (stereo unspecified) | 2
COc1ccc(C(=O)Oc2ccc(C(C)=O)cc2)c(OC)c1 | 38*
COCCNc1ncnc2ccc(Br)cc12 | 8
CCC(=O)N1CCc2cc(S(=O)(=O)N3CCCCC3c3cccnc3)ccc21 (stereo unspecified) | -20
CCOc1ccc2[nH]c(=O)c(CN(C(=O)N3CCOCC3)C3CC3)cc2c1 | -7
CC(C)N=c1cc2n(-c3ccc(Cl)cc3)c3ccccc3nc-2cc1Nc1ccc(Cl)cc1 | 97*
C#CC(C)(C)OC(=O)c1ccc(OC)cc1 | -10
O=C1c2cccc3c(O)ccc(c23)C(=O)N1c1ccc(Cl)cc1 | 96*
CCCOc1ccc(C(=O)N(Cc2ccc(N(C)C)cc2)C2CCS(=O)(=O)C2)cc1 (stereo unspecified) | 1
CC1CCCC(C)N1C(=O)c1ccc2c(c1NCCO)C(=O)c1ccccc1C2=O (stereo unspecified) | -268
Cc1ccc(C2C3CN(C(C)C)CC=C3C(C#N)=C(N)C2(C#N)C#N)cc1 (stereo unspecified) | 36*
O=C(O)c1cccnc1SC1CC(=O)N(c2ccc3c(c2)OCO3)C1=O (stereo unspecified) | -51
CCCCC1(C(=O)OCC)CC(CN2CCOCC2)OC1=O (stereo unspecified) | 54*
CCc1ccccc1NC(=O)c1ccc(Br)o1 | -7
CCCCCCCCCC(=O)NC(CN1CCOCC1)[C@H](O)c1ccccc1 (stereo partly specified) | -1
O=C1c2ccccc2C(=O)c2cc(Br)ccc21 | -6
CNc1ccc(OC)c2c1C(=O)c1ccccc1C2=O | -171
O=C(CN(Cc1ccccc1)S(=O)(=O)c1ccc(F)cc1)NCc1ccccc1 | 3
C=CCN(C(=O)CNC(=O)c1ccco1)C(C(=O)NC1CCCCC1)c1ccc(F)cc1 (stereo unspecified) | -12
Cc1ccc(NS(=O)(=O)c2cccc(C(=O)O)c2)c(C)c1 | 2
COc1ccc(-c2ccc3c(N)c(C(=O)Nc4ccc5c(c4)OCCO5)sc3n2)cc1 | -3
O=C(NCc1ccccn1)c1ccc(CS(=O)(=O)Cc2ccc(Cl)cc2)o1 | 2
COC(=O)c1ccc(C(=O)OC)c(NC(=O)c2ccc(OC)cc2OC)c1 | -33

From PubChem BioAssay
